Assay results published in PubChem BioAssay AID1851 (National Center for Advancing Translational Sciences (NCATS), 2009).
Where “and” joins values, the source holds several entries; their conditions need not be identical. Identical values can stand only once. About 4,000 (25%) of roughly 16,000 compounds were called active. Inconclusive results (about 26%) are left out. The list is a sample of the results. A number with no mark means an inactive call. The call rests on the fitted dose curve; in most records, active means well fitted curve in the direction sought with a large enough effect; inconclusive means small, poorly fitted or top-dose-only effect, or effect the other way; inactive means no such curve, though single readings can be large or run the other way.

Target: Cytochrome P450 2C9 (Homo sapiens) (UniProt P11712)
Assay: Cytochrome panel assay with activity outcomes
Conditions: recombinant CYP, pro-luciferin dealkylation, luminescence, p450-cyp2c9; series mostly up to 57.1 µM; activity, negative = inhibition: at the top concentration
On the % scale 0 is the no-effect control and ±100 the full control effect.

Sequence of Cytochrome P450 2C9 (Homo sapiens) (P11712 whole entry, looked up): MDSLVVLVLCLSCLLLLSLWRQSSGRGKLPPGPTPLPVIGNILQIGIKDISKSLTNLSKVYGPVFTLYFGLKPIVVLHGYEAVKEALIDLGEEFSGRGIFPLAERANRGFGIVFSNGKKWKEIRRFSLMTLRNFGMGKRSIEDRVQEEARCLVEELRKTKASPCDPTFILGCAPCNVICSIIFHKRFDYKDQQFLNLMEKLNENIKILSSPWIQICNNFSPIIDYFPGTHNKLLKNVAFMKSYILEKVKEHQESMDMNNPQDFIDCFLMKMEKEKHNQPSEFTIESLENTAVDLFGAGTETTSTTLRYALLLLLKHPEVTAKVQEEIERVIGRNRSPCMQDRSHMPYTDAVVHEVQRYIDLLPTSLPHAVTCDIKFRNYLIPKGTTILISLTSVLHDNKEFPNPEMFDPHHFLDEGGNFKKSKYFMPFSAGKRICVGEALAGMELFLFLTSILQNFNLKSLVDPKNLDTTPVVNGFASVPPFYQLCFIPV

Structure (SMILES)	activity, negative = inhibition	AC50
c1ccc2c(c1)[I+]c1ccccc1-2		1 µM (active) and 100 nM (active)
N[C@@H]1C=CC=C(C(=O)O)C1	8.11%	
O=C(OC1CCN(CCCl)CC1)C(c1ccccc1)c1ccccc1	-0.507%	
CCN1CCN(c2ccc(NC(=O)C(C)C)cc2Cl)CC1	-14.2%	
CN1[C@@H](C[C@@H](O)c2ccccc2)CCC[C@@H]1C[C@H](O)c1ccccc1	-7.42% [at 25.6 µM]	
c1ccc2c(c1)Sc1ccccc1N2C[C@H]1CN2CCC1CC2	8.95% [at 11.4 µM]	
CC(C)[C@@]1(NC(=O)[C@@H]2C[C@H]3c4cccc5[nH]cc(c45)C[C@@H]3N(C)C2)O[C@@]2(O)[C@H]3CCCN3C(=O)[C@H](Cc3ccccc3)N2C1=O		2.51 µM (active) and 6.31 µM (active)
CC(C)CCC[C@@H](C)[C@@H]1CC[C@@H]2[C@H]3CC[C@H]4C[C@@H](N)CC[C@@]4(C)[C@@H]3CC[C@]21C	4.77% [at 11.4 µM]	
CCCCC/C=C\C/C=C\C/C=C\C/C=C\CCCC(=O)NCC(=O)O	-23.5%	
N[C@@H](Cc1cc(Br)c(O)c(Br)c1)C(=O)O	-7.73% [at 11.4 µM]	
COc1ccc2[nH]cc(C3=CCNCC3)c2c1	1.78%	
COc1ccc(C(=O)O[C@H]2CC[C@@]3(C)[C@H]4CC[C@H]5[C@]3(C[C@]3(O)[C@H]6CN7C[C@H](C)CC[C@H]7[C@](C)(O)[C@]6(O)[C@H](O)C[C@]53O)O[C@]24O)cc1OC	-11.3% [at 11.4 µM]	
N[C@@H](Cc1ccccc1)P(=O)(O)O	-8.88% [at 11.4 µM]	
CC(=O)N1CC[N+](C)(C)CC1	3.49%	
CCN1CCN(S(=O)(=O)c2ccc(Cl)nc2)CC1	16%	
CN(C(=O)Cc1ccccc1)[C@H](CN1CCCC1)c1ccccc1	-8.81%	
COC(=O)[C@H]1[C@@H](c2ccccc2)[C@@]2(c3ccccc3)Oc3ccccc3[C@@]1(O)[C@@H]2O	-12.5% [at 11.4 µM]	
N[C@H](Cn1ccc(=O)[nH]c1=O)C(=O)O	-9.73%	
O=C(Oc1ccc([N+](=O)[O-])cc1)N1CCC(N2CCCCC2)CC1	10.1%	
C[As+](C)(c1ccc(Br)c([N+](=O)[O-])c1)c1ccc(Br)c([N+](=O)[O-])c1.O=[N+]([O-])O	1.81% [at 11.4 µM]	
CCOc1ccc2c(c1)C(C)=CC(C)(C)N2		2 µM (active)

Structure (SMILES)	activity, negative = inhibition	AC50
c1ccc(CCN2CCOCC2)nc1	-0.553% [at 11.4 µM]	
Nc1nc(N)c(N=Nc2ccc([As](=O)(O)O)c(O)c2)c(N)n1	-7.93% [at 11.4 µM]	
COc1ccc2[nH]c3c(c2c1)CCN=C3C	-24.9% [at 25.6 µM]	
CC(C)(C)C(=O)CP(=O)(O)O	9.42% [at 11.4 µM]	
Cc1cc(Cc2cc(C)c(N)cc2N)c(N)cc1N	-2.47% [at 11.4 µM]	
O=C1/C(=C\c2ccccc2)C[C@@]2(O)[C@H]3Cc4ccc(O)c5c4[C@@]2(CCN3CC2CC2)[C@@H]1O5	inactive	
C[C@@H](Cc1ccccc1)NCCC(c1ccccc1)c1ccccc1	-14.2% [at 25.6 µM]	
O=C(Oc1ccccc1)N1CCC2(CCCN(Cc3nccs3)C2)CC1	-16.6%	
N[C@H](Cc1ccc(N(CCCl)CCCl)cc1)C(=O)O	-7.88%	
O=[N+]([O-])O[C@H]1CO[C@H]2[C@H]1OC[C@@H]2O[N+](=O)[O-]	28.9% [at 25.6 µM]	
C[C@]12CC[C@H]3c4ccc(O)cc4CC[C@@H]3[C@H]1CC[C@@H]2OP(=O)(O)O	12.3% [at 11.4 µM]	
Oc1ccc2c3c1O[C@H]1c4[nH]c5ccccc5c4C[C@]4(O)[C@H](C2)N(CC2CC2)CC[C@@]314		25.1 µM (active)
CN1CC[C@@]2(CCCN(C(=O)Oc3ccccc3)C2)C1	-0.577%	
CN1CC[C@@]2(CCCN(C(=O)c3ccco3)C2)C1	5.65%	
C[C@@]12CC[C@H](O[C@@H]3O[C@H](CO)[C@@H](O)[C@H](O)[C@@H]3O)C[C@@H]1CC[C@H]1[C@H]2CC[C@@]2(C)[C@@H](C3=CCOC3=O)CC[C@]12O	2% [at 11.4 µM]	
Cc1cc(OC(=O)CCCNC(=O)OC(C)(C)C)c2c3c(c(=O)oc2c1)CCC3		11.2 µM (active)
O=C(CNS(=O)(=O)c1ccc(Br)s1)N1CCC2(CC1)OCCO2		11.2 µM (active)
c1cncc(CNCCN2CCNCC2)c1	-12% [at 11.4 µM]	
COc1cc2c(cc1OC)[C@@]13CCN4C=C5CCO[C@H]6CC(=O)N2[C@@H]1[C@@H]6[C@H]5C[C@H]43	-3.46% [at 11.4 µM]	
CCCn1c(C)c(C(=O)c2cccc3ccccc23)c2ccccc21	-12.1%	
CN(C)CS/C(N)=N/[C@H](O)C(Cl)(Cl)Cl	-28.6% [at 11.4 µM]	

Structure (SMILES)	activity, negative = inhibition	AC50
O=C(c1csnn1)N1CCC2(CC1)CN(Cc1ccncc1)C2		10 µM (active)
O=C1CS[C@@H](c2ccccc2Cl)c2cc(Cl)ccc2N1		15.8 µM (active)
O=C1OC(=O)[C@@H]2[C@@H]1[C@@H]1CC[C@H]2O1	-6.96%	
COc1cc2c(cc1O)C[C@H]1c3c(cc(O)c(OC)c3-2)CCN1C	-0.572% [at 25.6 µM]	
O=C(O)c1nn(Cc2ccc(Cl)cc2Cl)c2ccccc12	-12.3%	
CC(C)(C)NC[C@@H](O)COc1cccc2[nH]c(C#N)cc12	-27.6%	
Cc1ccccc1-c1cncnc1NCCc1cnc[nH]1		1 µM (active)
NS(=O)(=O)C[C-]1C=C[CH]([Sb-]([Cl])([Cl])([Cl])([Cl])[Cl])C=C1.c1ccncc1 (centres undefined)	2.33% [at 11.4 µM]	
C[C@](N)(CCP(=O)(O)O)C(=O)O	7.57%	
CC[C@H](C)C(=O)O[C@@H]1[C@H](O)[C@@H]2[C@H](CN3C[C@@H](C)CC[C@@H]3[C@@]2(C)O)[C@@H]2C[C@@]34O[C@@]5(O)[C@@H](OC(=O)[C@](C)(O)CC)CC[C@@]3(C)[C@H]5[C@H](OC(C)=O)[C@@H](OC(C)=O)[C@H]4[C@]12O	23.1% [at 25.6 µM]	
O=[As](O)(O)c1ccc2nc3cc([As](=O)(O)O)ccc3nc2c1	1.65% [at 11.4 µM]	
CO[C@@H](C)[C@](O)(C(=O)OCC1=CCN2CC[C@@H](O)[C@H]12)C(C)C	7.91% [at 25.6 µM]	
CCSCC[C@H](N)C(=O)O	-1.99% [at 11.4 µM]	
N=C(N)c1ccc(-c2ccc(-c3ccc(C(=N)N)cc3)o2)cc1	19.5% [at 11.4 µM]	
Cc1ccc(C2(c3ccc(C)c(O)c3C)CCN(C)CC2)c(C)c1O	7.08% [at 11.4 µM]	
C[C@H](CC(C#N)(c1ccccc1)c1ccccc1)N1CCCCC1	6.88% [at 11.4 µM]	
CC[N+](CC)(CCNC(=O)C(=O)NCC[N+](CC)(CC)Cc1ccccc1Cl)Cc1ccccc1Cl	-3.12%	
CN1C[C@H](C(=O)N[C@@]2(C)O[C@@]3(O)[C@H]4CCCN4C(=O)[C@@H](Cc4ccccc4)N3C2=O)C=C2c3cccc4[nH]cc(c34)C[C@@H]21	-17.2% [at 11.4 µM]	
COc1cc2c3cc1Oc1cc(ccc1O)C[C@@H]1c4c(cc(OC)c(O)c4Oc4cccc(c4)C[C@H]3N(C)CC2)CC[N+]1(C)C	inactive	
NC(=O)c1cc(N2CC2)c([N+](=O)[O-])cc1[N+](=O)[O-]	19.9%	
C=C(C)CN1CC[C@@]23c4c5ccc(O)c4O[C@H]2c2[nH]c4ccccc4c2C[C@]3(O)[C@@H]1C5	-16.9%	

Structure (SMILES)	activity, negative = inhibition	AC50
C[C@]12CCC3c4ccc(OCC(=O)O)cc4CCC3C1CCC2=O (some centres undefined)	-4.6% [at 11.4 µM]	
CC1=C(O)C(=O)[C@H]2O[C@@H]2C1=O	-9.89%	
CCCN(CCC)[C@@H]1CCc2c(OC)cccc2[C@@H]1C	-6.07%	
O=C(C[C@H](c1ccccc1)c1c(O)c2ccccc2oc1=O)c1ccccc1		0.631 µM (active)
CC1(C)CCC2=C(O1)c1ccccc1C(=O)C2=O		31.6 µM (active)
COc1cc(C=C(C#N)C#N)cc(O)c1O		2.51 µM (active)
C[C@@H](O)CN(CCN(C[C@@H](C)O)C[C@@H](C)O)C[C@@H](C)O.O=[N+]([O-])O.[Cu]		0.794 µM (active)
O=C(O)C(=O)Cc1ccc2c(c1)OCO2	25.4% [at 11.4 µM]	
COc1cc(C(=O)OC2C[C@H]3CC[C@@H](C2)N3C)ccc1O (some centres undefined)	7.43% [at 25.6 µM]	
Fc1ccc(C(OCCN2CCN(C/C=C\c3ccccc3)CC2)c2ccc(F)cc2)cc1		7.94 µM (active)
O=C(CCCN1CCC2(CC1)C(=O)N(Cc1cccc(F)c1)CN2c1ccccc1)c1ccc(F)cc1	inactive	
O=C(O)Cc1cccnc1C(=O)O	-11.6%	
CC(C)[C@@]1(NC(=O)[C@@H]2C[C@H]3c4cccc5[nH]cc(c45)C[C@@H]3N(C)C2)O[C@]2(O)[C@H]3CCCN3C(=O)[C@H](Cc3ccccc3)N2C1=O		2.51 µM (active)
CN(C)CCCc1c[nH]c2ccccc12	-1.95% [at 11.4 µM]	
C=C[C@@H]1CN2CC[C@H]1C[C@H]2[C@H](O)c1ccnc2ccccc12	-2.06% [at 11.4 µM]	
CN1C(=O)C(C2c3ccccc3C(=O)N2Cc2ccc([N+](=O)[O-])cc2)C(=O)N(C)C1=O (centres undefined)		25.1 µM (active)
Cc1nc2ccccc2c(=O)n1-n1cnnc1	-22.4%	
Cc1sc2c(c1C)C(c1ccc(C(C)(C)C)cc1)=NCC(=O)N2CC(=O)Nc1nccs1		12.6 µM (active)
c1cc(CCN2CCCCC2)ccn1	3.53% [at 11.4 µM]	
CCCCc1nc2ccccc2c(=O)n1-c1ccc(Cl)cc1[N+](=O)[O-]	-8.02%	
C[C@]12CC[C@@H]3C(=CCc4cc(O)ccc43)[C@@H]1CCC2=O	-19.8% [at 25.6 µM]	
